Experimental data taken from PubChem BioAssay AID1212 (NMMLSC, 2008).
A number with no mark means an inactive call. Calls of active or inactive are those of the source.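 Rule for the calls: active = blocks over 60% of fluorescent estradiol binding at 10 µM; inactive = the rest.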

Biological target: G-protein coupled estrogen receptor 1 (Homo sapiens) (UniProt Q99527)
Assay: GPR30 competitive binders vs fluorescent estrogen, primary screen, cell-based, Cos7 GPR30-GFP, flow cytometry, 10 µM (AID 1212)
Details: fluorescent estrogen competition, at 10 µM; hits give high values

| SMILES | outcome | inhibition |
| --- | --- | --- |
| CC1(C)CC(CCNCc2ccc3c(c2)OCO3)(Cc2ccccc2)CCO1 (stereo not drawn) | inactive |  |
| O=C1C2CCN(CC2)C1Cc1ccc(O)cc1 (stereo not drawn) | inactive |  |
| CCNCC1(c2ccc(OC)c(OC)c2)CCCC1 |  | 7% |
| COc1ccc2[nH]cc(CCN=C(N)N)c2c1 | inactive |  |
| COc1ccc(C2(CN)CCCC2)cc1 |  | 10% |
| N=c1c[n+](CCc2ccc(O)cc2)[n-]o1 | inactive |  |
| COc1ccc(C2(CN)CCCC2)cc1OC | inactive |  |
| COc1cc2c(cc1OC)CC(C)(C)NC2 |  | 3% |
